Source: PubChem
This is a sample that favours compounds with a hit; in the whole collection about 2.3% have one here.
SENP6 block – SENP6 protease inhibitors, primary screen, biochemical, luminescence, uHTS; Recombinant SENP6 catalytic domain, aminoluciferin luminescence; actives 1.8% (n = 330,000); inhibition, % at 10 µM; Sentrin-specific protease 6 (Homo sapiens), Q9GZR1;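 active = inhibition above about 50% at the single tested dose, limit read from the data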;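 also: plate controls were DMSO wells with enzyme for no effect and DMSO wells lacking enzyme for full effect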
SENP8 block-1 – SENP8 protease inhibitors, primary screen, biochemical, luminescence. inhibition, % at 10 µM. purified SENP8, Z-RLRGG-aminoluciferin cleavage. AID 2540, 2010. Sentrin-specific protease 8 (Homo sapiens), Q96LD8. actives 1.2% (n = 330,000); in the data active = inhibition above about 50%
Target sequence (Q96LD8 whole entry, looked up): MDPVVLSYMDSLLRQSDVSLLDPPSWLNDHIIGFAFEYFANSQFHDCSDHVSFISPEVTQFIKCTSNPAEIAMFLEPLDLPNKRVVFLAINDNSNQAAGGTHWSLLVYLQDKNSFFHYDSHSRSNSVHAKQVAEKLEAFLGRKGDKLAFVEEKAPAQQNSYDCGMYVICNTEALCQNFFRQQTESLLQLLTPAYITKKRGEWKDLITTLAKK
LGR2 inh – inhibitors of bursicon-induced LGR2 CRE-luciferase signal, primary screen, cell-based, HEK293, CRE-luciferase reporter, bursicon stimulation. actives 0.35% (n = 380,000). Drosophila bursicon receptor LGR2 (rickets). bursicon-stimulated, 4 h. inhibition, % at 9.99 µM. AID 720647, 2013;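 active = drop in luminescence signal, shown as inhibition above about 50% in the replicate tests, limit read from the data, passing the limit was not always enough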;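 also: agonist challenge used bursicon conditioned medium at about half maximal strength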
HSP90 refold inh – HSP90 inhibitors, primary screen, cell lysate, luminescence. Heat shock protein HSP 90 (rabbit reticulocyte lysate; luciferase refolding). Rabbit reticulocyte lysate, luciferase refolding luminescence, 3 h. inhibition, % at 5.6 µM. actives 0.91% (n = 290,000);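 active = inhibition above the screen-wide mean plus 3 SD, computed separately per campaign, cut at about 16% in these data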;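 also: 0% = DMSO wells and 100% = 60 µM geldanamycin wells; inhibitors lower the luminescence because luciferase stays unfolded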
SENP7 block – SENP7 protease inhibitors, primary screen, biochemical, luminescence, uHTS | Sentrin-specific protease 7 (Homo sapiens), Q9BQF6 | AID 434973, 2010 | inhibition, % at 5 µM | actives 1.5% (n = 330,000) | recombinant SENP7, Z-RLRGG-aminoluciferin luminescence, 40 min;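 active = inhibition above about 50% at the single test dose, limit read from the data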;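 also: plate controls were DMSO with enzyme for no effect and no enzyme buffer wells for full effect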
SENP8 block-2 – human SENP8 protease inhibitors, primary screen, biochemical, fluorescence, Nedd8 protein substrate, uHTS | inhibition, % at 20 µM | actives 0.64% (n = 360,000) | recombinant SENP8 | AID 602440, 2012 | Sentrin-specific protease 8 (Homo sapiens), Q96LD8; in the data active = inhibition mostly above about 40%, no sharp cut-off; inactive = mostly below about 27%
SENP8 conf – SENP8 protease inhibitors, retest, confirmation, biochemical, luminescence, single concentration. shares compounds with SENP7 block. Recombinant SENP8, Z-RLRGG-aminoluciferin luminescence, 60 min. inhibition, % at 12.5 µM. actives 40% (n = 6,200). AID 488912, 2010;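 active = mean inhibition across replicates above about 50%, limit read from the data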
SENP6 confirm – SENP6 protease inhibitors, confirmation, biochemical, luminescence, single concentration. shares compounds with SENP7 block. recombinant SENP6, Z-RLRGG-aminoluciferin luminescence. inhibition, % at 12.5 µM. actives 58% (n = 6,200). AID 488915, 2010
SENP7 confirm – SENP7 protease inhibitors, retest, confirmation, biochemical, luminescence, single concentration. inhibition, % at 12.5 µM. recombinant SENP7, Z-RLRGG-aminoluciferin luminescence, 40 min. AID 488917, 2010. shares compounds with SENP7 block. actives 69% (n = 6,200)
Casp3 SENP sel – caspase-3 protease inhibitors, confirmation, selectivity assay for SENP inhibitor project, biochemical, single concentration; inhibition, % at 12.5 µM; actives 60% (n = 6,200); shares compounds with SENP7 block; purified caspase-3, Z-DEVD-aminoluciferin luminescence, 60 min;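 active = mean inhibition above about 50%, limit read from the data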;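 also: plate controls were enzyme with DMSO for no effect and wells without caspase-3 for full effect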
Target sequence (P42574 28-227 limits assumed): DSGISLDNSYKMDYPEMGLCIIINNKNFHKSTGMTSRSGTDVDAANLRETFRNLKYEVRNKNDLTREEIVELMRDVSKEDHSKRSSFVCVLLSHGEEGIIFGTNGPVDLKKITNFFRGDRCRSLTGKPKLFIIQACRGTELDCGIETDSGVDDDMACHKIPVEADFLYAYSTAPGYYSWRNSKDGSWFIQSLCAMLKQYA
SENP luc ctr – luminescence interference (SENP counter-screen) | AID 488919 | inhibition, % at 12.5 µM | shares compounds with SENP7 block | Pre-incubated SENP8/Z-RLRGG-aminoluciferin, luciferase luminescence interference | actives 39% (n = 6,200);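 active = mean inhibition above about 50% when retested at one dose, limit read from the data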;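 also: plate controls were DMSO wells with completed reaction for no effect and substrate without enzyme for full effect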
The depositor's hits bear a star; . = no result shown.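 The calls were made as follows, unless noted: active = mean inhibition above about 50% in the one-dose retest (limit read from the data); inactive = the rest.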

SMILES | SENP6 block | SENP8 block-1 | LGR2 inh | HSP90 refold inh | SENP7 block | SENP8 block-2 | SENP8 conf | SENP6 confirm | SENP7 confirm | Casp3 SENP sel | SENP luc ctr
CC=Cc1ccc2n(c1=O)C[C@H]1[C@H](CO)[C@@H](C(=O)N3CCCCC3)N(Cc3ccccc3OC)[C@@H]21 (mixture of isomers) | . | . | 10.3 | . | . | . | . | . | . | . | .
C/C=C/c1ccc([C@@H]2[C@H](CO)N(CC3CC3)C23CN(C(=O)COC)C3)cc1 | . | . | 2.7 | . | . | . | . | . | . | . | .
CC(C)NC(=O)Nc1ccc2c(c1)C(=O)N([C@@H](C)CO)C[C@H](C)[C@@H](CN(C)C(=O)Nc1ccc3c(c1)OCO3)OCCCC[C@H](C)O2 | . | . | -6.2 | . | . | . | . | . | . | . | .
O=C(/C=C/c1ccc(OC2CSC2)cc1)c1ccccc1 | 37.8 | 53.9* | . | -4.3 | 55.3* | 11.3 | -1.6 | 14.7 | 6.0 | -7.1 | 25.6
C[C@@H]1CCCCO[C@H](CN(C)C(=O)Nc2ccc3c(c2)OCO3)[C@H](C)CN([C@@H](C)CO)C(=O)c2cc(NC(=O)Nc3ccccc3)ccc2O1 | . | . | 1.7 | . | . | . | . | . | . | . | .
Nc1ccc2nn(-c3cc([N+](=O)[O-])ccc3O)nc2c1 | 26.8 | 12.0 | -1.7 | 2.4 | -1.1 | 15.6 | . | . | . | . | .
CO[C@H]1CN(C)C(=O)c2cccc(C#N)c2OC[C@H]2O[C@H](CC[C@@H]2OC)CCN(C)C(=O)[C@H]1C | . | . | -1.7 | . | . | . | . | . | . | . | .
Oc1ccccc1-c1cc(-c2ccccc2)n[nH]1 | 94.8* | 92.8* | -93.2 | . | 93.5* | 17.5 | 95.3* | 95.5* | 100.8* | 74.3* | 89.4*
O=C(O)c1ccc(/C=N/N2CCN(c3ccccc3)CC2)cc1 | 61.6* | 61.7* | -41.6 | 6.8 | 72.5* | 16.7 | 7.3 | 12.2 | 16.4 | 6.3 | 8.3
c1ccc(-c2cc3ccccc3cn2)cc1 | 84.3* | 81.6* | -100.7 | . | 91.1* | -29.1 | 65.4* | 85.0* | 96.5* | 77.4* | 39.1
CSc1nc(O)c(N=Nc2ccc(F)cc2F)c(=O)[nH]1 | 91.1* | 81.3* | 14.3 | 14.8 | 87.0* | 16.3 | 83.2* | 86.4* | 95.7* | 93.1* | 53.3*
O=C(c1ccccn1)N1C[C@@H]2[C@H](c3ccccc31)[C@H](CO)N2C(=O)Nc1ccccc1 | . | . | 0.8 | . | . | . | . | . | . | . | .
CCOC(=O)C(=Cc1ccc(N(C)C)cc1)C(=O)c1ccccc1 | . | . | 4.1 | . | . | -7.8 | . | . | . | . | .
O=C(Nc1nc2c(F)cccc2s1)c1ccco1 | 80.8* | 74.2* | -11.2 | 14.6 | 76.1* | -43.1 | 80.2* | 76.6* | 93.8* | 84.0* | 25.0
O=C1C(C=Nc2ccc(F)cc2)=C(O)c2ccccc21 | 76.4* | 73.6* | 13.7 | 0.6 | 94.5* | 22.9 | 50.8* | 53.5* | 66.7* | 66.1* | 20.3
COc1cccc(-c2nc(-c3cccs3)no2)c1 | 90.0* | 82.9* | 30.2 | 4.8 | 91.8* | 24.1 | 13.3 | 87.2* | 97.5* | 69.9* | 62.4*
O=C(CSc1ccc(-c2ccc(F)cc2)nn1)N1CCCCC1 | 67.7* | 29.4 | -38.6 | 5.9 | 62.7* | 12.6 | 38.2 | 37.7 | 78.4* | 80.4* | 58.3*
CC=Cc1ccc2n(c1=O)C[C@H]1[C@H](CO)[C@@H](C(=O)N3CCN(C)CC3)N(Cc3ccccc3F)[C@@H]21 (mixture of isomers) | . | . | -25.4 | . | . | . | . | . | . | . | .
Cc1noc(NS(=O)(=O)c2ccc(N/C=C\C(=O)c3ccc(Br)cc3)cc2)c1C | -13.2 | -12.5 | -31.3 | -2.2 | -11.4 | -56.9 | . | . | . | . | .
